Source: PubChem BioAssay
Only some compounds are listed: those with a hit (about 21% of all), similar ones and a draw of the others.
ELG1 DNA repair = ELG1-dependent DNA repair inhibition; HEK293T ELG1-luciferase reporter, luminescence, 16 h; DNA damage induced by 5-fluorouridine; Potency, µM (highest dose often 46.1 µM), for the others: at the top dose activity change, negative = inhibition, actives largely listed as inhibitors; hit rate 2.3% among 330,000; AID 504467; also: potency is read from the fitted curve at half-maximal effect; nearly all actives have a fitted effect of over 55% in size
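Quantitative HTS, concentration-response format. 2,000 cells/well co-treated with 5-fluorouridine and compound, 16 hr in 5% CO2 at 37 °C; ONE-Glo luminescence read after 30 min.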
IL1B secr inh = inhibitors of inflammasome signaling (IL-1 beta secretion). activity change, % at 57.5 µM. AID 743279. THP-1 LPS/ATP IL-1B secretion, AlphaLISA, 16 h; stronger effect = lower value. hit rate 4.7% among 360,000; in the data active = activity change below about -50%; inconclusive = mostly about -30% to -49%
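Secreted IL-1B measured by AlphaLISA bead assay after 16 h compound exposure of THP-1 cells; compounds (final up to 57.5 uM) added 1 h before LPS (250 ng/mL) and ATP (1.25 mM) stimulation; lower signal means less secretion.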
DT40 TDP1 no CPT = qHTS for Inhibitors of human tyrosyl-DNA phosphodiesterase 1 (TDP1): qHTS in cells in absence of CPT. DT40 Tdp1-/- hTDP1 cells, no CPT, ATP luminescence, 48 h. Potency, µM (series often up to 46.2 µM), for the others: at the highest dose activity change, negative = growth inhibition, hits mostly inhibitors. hit rate 15% among 420,000. AID 686978, 2013; also: potency is read from the fitted curve at half-maximal effect; nearly all actives have a fitted effect of over 55% in size
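Chicken DT40 Tdp1-/- cells complemented with human TDP1, screened without camptothecin (DMSO vehicle only), 400 cells/well. Compounds pin-transferred, cells incubated at 37 °C for at least 48 hr. Growth read as ATP-dependent luminescence (CellTiter-Glo, 30 min at RT).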
RORg inh = inhibitors of mouse ROR gamma transcriptional activity; P51450; Drosophila S2 Gal4-RORgamma UAS-luciferase reporter, 20 h; Potency, µM (top dose mostly 53.6 µM), without a hit: at the highest dose activity change, negative = inhibition, most hits filed as inhibitors; hit rate 5.4% among 310,000; AID 2551; also: potency is read from the fitted curve at half-maximal effect; nearly all actives have a fitted effect of over 60% in size
Target sequence (P51450 whole entry, looked up, the tested form may be a part): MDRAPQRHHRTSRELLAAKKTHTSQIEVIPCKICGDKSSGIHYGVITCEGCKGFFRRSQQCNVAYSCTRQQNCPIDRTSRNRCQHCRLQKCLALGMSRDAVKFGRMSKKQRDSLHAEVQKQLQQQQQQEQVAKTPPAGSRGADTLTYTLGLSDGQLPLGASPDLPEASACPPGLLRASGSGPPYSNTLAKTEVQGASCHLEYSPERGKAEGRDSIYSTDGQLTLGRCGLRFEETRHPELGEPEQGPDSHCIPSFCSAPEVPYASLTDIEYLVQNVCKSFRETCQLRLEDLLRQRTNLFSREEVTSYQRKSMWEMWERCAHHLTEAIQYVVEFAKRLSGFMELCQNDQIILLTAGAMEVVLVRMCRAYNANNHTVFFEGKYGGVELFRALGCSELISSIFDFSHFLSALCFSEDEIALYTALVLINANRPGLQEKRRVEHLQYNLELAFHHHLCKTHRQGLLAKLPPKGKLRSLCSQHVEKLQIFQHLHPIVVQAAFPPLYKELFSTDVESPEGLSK
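Drosophila S2 cells stably expressing Gal4-DBD/mouse RORγ fusion under metallothionein promoter plus UAS-luciferase; compound 1 h, then 700 uM CuSO4 induction for 20 h at ambient temperature; inhibition read as reduced luminescence.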
Gal4-VP16 FLuc = Gal4-VP16 reporter inhibition counter-screen; Potency, µM (doses to about 53.6 µM), for inactives: at the top dose activity, negative = inhibition, hits mostly inhibitors; AID 2546; Drosophila S2 Gal4-VP16 UAS-luciferase, luminescence, 20 h; hit rate 3.5% among 310,000;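 also: Gal4-VP16 expression switched on by copper sulfate through the metallothionein promoter; potency is read from the fitted curve at half-maximal effect; nearly all actives have a fitted effect of over 50% in size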
TDP1 cell CPT = DT40-hTDP1 cell growth loss with CPT; chicken DT40 Tdp1-/-;hTDP1 cells + 20 nM CPT, ATP luminescence, 48 h; Potency, µM (titrated, usually from 46.2 µM), for inactives: at the highest dose activity change, negative = growth inhibition, actives largely listed as inhibitors; hit rate 12% among 420,000; AID 686979; also: potency is read from the fitted curve at half-maximal effect; nearly all actives have a fitted effect of over 55% in size
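Cell growth measured by CellTiter-Glo luminescence after a minimum 48 h, 37 C compound exposure with 20 nM CPT in Tdp1-knockout DT40 cells stably expressing hTDP1, seeded 400/well; qHTS titration format.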
* = called active by the depositor; ? = inconclusive; · = no result shown; [ ] = another dose, or the depositor's remark. Unless noted, calls follow the shape of the dose curve; as a rule, active = well fitted curve in the direction sought with a large enough effect; inconclusive = small, poorly fitted or top-dose-only effect, or another doubt; inactive = no such curve, though single readings can be large; an effect the other way counts as inactive or inconclusive. % is scaled to controls: 0 for no effect and ±100 for the full control effect.

SMILES	ELG1 DNA repair	IL1B secr inh	DT40 TDP1 no CPT	RORg inh	Gal4-VP16 FLuc	TDP1 cell CPT
O=C(COC(=O)c1ccc(F)cc1F)Nc1cccc(S(=O)(=O)N2CCOCC2)c1	7%	-8	-6%	·	·	?
CC(C)C[C@H]1CN=C(Nc2ccccc2)N1CCC1CCCC1	-4%	-24	23µM*	-21%	2%	?
O=C(C(Cc1ccccc1)n1cccc1)N1CCN(c2ccccc2)CC1 (stereo not drawn)	?	-21	26µM*	-14%	?	23µM*
CC(=O)c1ccc(N2CCN(c3ncnc4onc(C)c34)CC2)cc1	·	·	5.8µM*	·	·	4.1µM*
CC(=O)Nc1ccc(C(=O)Nc2nc(-c3ccccn3)cs2)cc1	?	-2	15µM*	7.9µM*	4%	16µM*
COc1ccc(S(=O)(=O)N2CCOC23CCN(S(=O)(=O)c2ccc(C)cc2)CC3)cc1	-11%	-13	?	·	·	?
CC(=O)N1N=C(c2ccccc2)OC12CCCC2	9%	0	-10%	-1%	0%	-3%
CC(=O)c1cccc(CN2CCCC(CCC(=O)NCc3ccc(C)o3)C2)c1 (stereo not drawn)	4%	9	?	-3%	-2%	?
OCC1OC(C#Cc2ccccc2)C=CC1O (stereo not drawn)	·	·	·	-2%[10 µM]	-1%[10 µM]	·
CCN(CC)S(=O)(=O)c1ccc2c(c1)c(=O)c(C(=O)NCc1ccccc1Cl)cn2C	·	·	7.3µM*	·	·	9.2µM*
CNC(=S)N/N=C(\C)c1ccc(Cl)s1	7%	3	4.6µM*	0.4µM*	1.1µM*	2.9µM*
COc1cc(NC(=O)CCN2CC(C)OC(C)C2)cc(OC)c1 (stereo not drawn)	3%	-4	-2%	13%	-1%	2%
C=CCn1cc(C(=O)NCCOC)c(=O)c2cc(S(=O)(=O)N3CCCCCC3)ccc21	?	-17	?	-1%	1%	?
COc1ccc(C2=NN(CN3C(=O)C(=O)c4ccccc43)C(c3cccc([N+](=O)[O-])c3)C2)cc1 (stereo not drawn)	0%	-66*	?	-7%	4%	?
Cc1ccc(C)c(NC(=O)Cn2cc(C(=O)c3cccs3)c3ccccc32)c1	·	·	21µM*	·	·	18µM*
CCCCCCn1cc(C(=O)OCC)c(=O)c2cc(F)c(F)cc21	?	?	23µM*	-14%	1%	?
COc1ccc(CCC(=O)NNC(=O)c2cc(Cl)ccc2OC)cc1	-2%	4	-17%	-3%	-1%	10%
COc1ccc(-n2c(C)c(C)c3c(NCCCN(C)C)ncnc32)cc1	-6%	-14	-18%	20%	1%	10%
C/C(=N/NC(=O)CNC(=O)/C=C/c1ccco1)c1ccc(Cl)cc1	16%	41	?	22%	-3%	?
CCOc1ccc(S(=O)(=O)N(C)CC(=O)NC2CCCC2)cc1	0%	0	-4%	?	-13%	-23%
Cc1ccc(CN2CC(N3CCCC3)CS2(=O)=O)cc1 (stereo not drawn)	·	4	1%	·	·	-21%
COc1ccc2oc(=O)c(C(C)=O)cc2c1	-7%	8	-2%	-25%	18%	5%
Cc1cc(Br)cn2c(Cc3cccc(Cl)c3)c(-c3ccco3)nc12	·	-2	21µM*	·	·	?
Cc1ccc(NC(=O)C2c3ccccc3-c3ccccc32)cc1	·	-2	?	·	·	6.5µM*
CN(C)CCCN(C(=O)c1ccc2ccccc2c1)c1nc2cc3c(cc2s1)OCO3	-1%	-93*	?	?	-17%	21µM*
SMILES	ELG1 DNA repair	IL1B secr inh	DT40 TDP1 no CPT	RORg inh	Gal4-VP16 FLuc	TDP1 cell CPT
CCOC(=O)c1cn(Cc2c(C)c(C)c(C)c(C)c2C)nn1	-22%	22	23µM*	-4%	-19%	16µM*
Cc1cccc(N(C)S(=O)(=O)c2ccc(-c3cc(C)no3)s2)c1	19%	77	0.65µM*	13%	-6%	0.82µM*
CCOc1ccc(-n2c(=O)c3c4c(sc3n(Cc3cccc(Cl)c3)c2=O)CCCC4)cc1	·	·	-6%	·	·	-17%
O=C(Nc1ccc(F)cc1)c1ccc(S(=O)(=O)NCC2CCCO2)cc1 (stereo not drawn)	-19%	?	13µM*	17%	-20%	18µM*
COCCCNC(=S)Nc1ccc(N2CCCCC2)cc1	10%	-22	?	18µM*	?	-30%
CN(CCOc1ccc(Cl)cc1)c1ccc(S(=O)(=O)N2CCCCC2)cn1	?	0	23µM*	31%	-3%	18µM*
COc1ccccc1CNc1nc2cc(-c3ccc(OC)c(OC)c3)sc2c(=O)n1C	·	-19	16µM*	·	·	23µM*
COc1ccc2c(c1OC)C(=O)OC2Nc1nc(-c2cc3cc(Br)ccc3oc2=O)cs1 (stereo not drawn)	?	-56*	?	22%	3%	?
COc1cc(C(=O)Nc2ccc3c(c2)Cc2ccccc2-3)cc(OC)c1OC	0%	0	?	-7%	-21%	-22%
COc1cc(C=C(c2nc3ccccc3s2)c2nc3ccccc3s2)ccc1O	?	-90*	-28%	1%[10 µM]	6%	-18%
O=C1OC[C@@H]2CCCN2C(=O)[C@@H](CC(=O)N(CCO)Cc2ccccc2)C/C=C\C[C@@H]1Cc1ccc(F)cc1	-23%	?	?	·	·	23µM*
NC(=O)CSc1nc2ccccc2nc1SCC(N)=O	2%	15	-10%	14%	-1%	-13%
Fc1ccc(-c2nnc(-c3ccc4ccccc4c3)o2)cc1	·	4	-27%	·	·	-27%
COc1ccccc1NS(=O)(=O)c1ccc2[nH]c(=S)oc2c1	7%	-3	-10%	·	·	-2%
Cc1cc(-c2ccc(C)c(S(=O)(=O)NCCCN3CCN(c4ccccc4F)CC3)c2)on1	?	-12	?	11%	-24%	?
Cc1onc(-c2ccccc2)c1C(=O)O/N=C(\N)c1ccc([N+](=O)[O-])o1	0%	-5	15µM*	-1%	-23%	16µM*
CCCN(CC(=O)Nc1ccccc1C)C(=O)c1cccc(S(=O)(=O)N2CCN(c3ccccc3)CC2)c1	-28%	-4	?	·	·	?
CCOC(=O)c1oc2cccc(O)c2c1CN1CCOCC1	-2%	24	-28%	3%	-10%	-23%
COC(=O)c1ccc2nc(-c3ccco3)c(Cc3ccc(OC)cc3C)n2c1	·	-18	?	·	·	?
COc1cc(C(=O)Nc2ccc(C)cc2)c(-n2cnnn2)cc1OC	4%	28	-1%	-12%	-1%	1%
NC(c1csc(Nc2ccc(C(=O)NCCCO)cn2)n1)c1ccccc1Cl (stereo not drawn)	·	-16	-13%	·	·	-5%
CCc1ccc(OCCCCCn2ccnc2)cc1	3%	-30	18µM*	11µM*	?	?
